CHRM1 antagonist – human CHRM1 antagonism | P11229 | CHO-K1 hM1, Fluo-8 calcium fluorescence, ACh EC80 antagonist | inhibition, % at 3 µM | hit rate 1.3% among 360,000;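 active means percent inhibition above its own plate's cutoff, namely the mean of that plate's compound wells plus 3 SD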;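 further: peak over basal fluorescence ratio during 140 s after agonist addition; 0% = ACh EC80 plus DMSO and 100% = DMSO alone without agonist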
Target sequence (P11229 whole entry, looked up): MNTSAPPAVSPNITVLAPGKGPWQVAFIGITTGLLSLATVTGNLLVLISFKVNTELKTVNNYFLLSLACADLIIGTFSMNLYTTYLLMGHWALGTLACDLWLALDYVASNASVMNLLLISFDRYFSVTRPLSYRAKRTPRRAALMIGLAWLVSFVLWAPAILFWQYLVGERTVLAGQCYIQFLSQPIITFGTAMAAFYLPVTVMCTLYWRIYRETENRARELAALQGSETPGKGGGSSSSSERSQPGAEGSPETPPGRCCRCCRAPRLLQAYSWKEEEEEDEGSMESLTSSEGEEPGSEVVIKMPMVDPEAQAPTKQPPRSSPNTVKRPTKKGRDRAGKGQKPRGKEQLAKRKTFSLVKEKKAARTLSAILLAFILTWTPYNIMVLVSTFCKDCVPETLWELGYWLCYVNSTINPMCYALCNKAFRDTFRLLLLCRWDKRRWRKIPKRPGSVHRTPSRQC
CHO-K1 Ca antag – M1 antagonist counterscreen hit in parental CHO-K1 cells; ATP-induced calcium, Fluo-8 fluorescence; inhibition, % at 3 µM; hit rate 0.6% among 360,000;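 active means inhibition above a per-plate cutoff, the plate's mean sample inhibition plus 3 SD, cut at about 24% in these data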;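 further: 0% = DMSO plus EC80 ATP and 100% = DMSO alone without ATP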
CHO-K1 Ca ag – counter-screen for M1 agonists: effect in parental CHO-K1 cells. Fluo-8 calcium fluorescence; scaled to maximal ATP response, vehicle zero. activation, % at 3 µM. hit rate 0.48% among 360,000; in the data active means activation above about 15%;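 further: untransfected CHO-K1 host cells lacking M1 receptor as counterscreen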
CHO-K1 Ca PAM – M1 PAM counterscreen hit in parental CHO-K1 cells | ATP EC20, Fluo-8 calcium fluorescence; 0% at ATP EC20, 100% at ATP max | activation, % at 3 µM | hit rate 0.02% among 360,000 | AID 602247;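 active means activation above the run cutoff, the mean activation of all test compounds plus 3 SD, cut at about 40% in these data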;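 further: peak over basal fluorescence ratio in a 140 s read after ATP addition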
M1 ag – activates human CHRM1 receptor; hit rate 0.33% among 360,000; CHO-K1 hM1, Fluo-8 calcium fluorescence, agonist mode; 0% DMSO, 100% acetylcholine EC100; P11229; AID 588814; activation, % at 3 µM;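 active means activation above the run's mean compound activation plus 3 SD, cut at about 16% in these data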;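 further: peak over basal fluorescence ratio within a 140 s kinetic read after compound addition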
M1 PAM – potentiates human M1 receptor response to acetylcholine; hit rate 0.088% among 360,000; CHO-K1 hM1, Fluo-8 calcium fluorescence, ACh EC20; 0% = ACh EC20, 100% = maximal ACh; activation, % at 3 µM; P11229; in the data active means activation above about 19%, passing the limit was not always enough
* marks the source's active call; other numbers are inactive results. Hits are enriched below; roughly 2.4% of the tested compounds scored in any of these assays.

SMILES | CHRM1 antagonist | CHO-K1 Ca antag | CHO-K1 Ca ag | CHO-K1 Ca PAM | M1 ag | M1 PAM
Nc1ncnc2nc(SCc3ccc(Cl)cc3Cl)[nH]c12 | -1 | 1 | 2 | 5 | -3 | -1
O=C(CO/N=C/c1ccccc1OC(F)F)NCc1ccco1 | -53 | -15 | 1 | 10 | -1 | 26*
O=C(Nc1cccc(Br)c1)c1ccc(Cl)c(S(=O)(=O)N2CCOCC2)c1 | 43* | 5 | 14 | -13 | 1 | -28
CN1CCC(N2CCN(C3CN(CCc4ccccc4)S(=O)(=O)C3)CC2)CC1 (configuration not stated) | -8 | 4 | 1 | 15 | -6 | 10
CCCc1nc(NCc2ccccn2)c2nnn(Cc3ccccc3F)c2n1 | 0 | 30* | 0 | -3 | 0 | 5
COc1cc(NC(=O)CN2C(=O)COc3ccc(S(=O)(=O)N4CCOCC4)cc32)cc(OC)c1 | -2 | -5 | 5 | 6 | -2 | 5
O=C(Nc1ccc(Cc2ccncc2)cc1)C1CCC(N2C(=O)C3C4C=CC(C4)C3C2=O)CC1 (configuration not stated) | -10 | 2 | 18* | -1 | 6 | -11
O=C(Nc1ccc(NC(=O)c2cccnc2Cl)cc1)c1cccc(Cl)c1 | -2 | 15 | 1 | -6 | -2 | 1
O=C(NCC(c1ccco1)N1CCCC1)c1cc2cc(Cl)ccc2o1 (configuration not stated) | -8 | -7 | 0 | -11 | -8 | 10
CN1CCCN(S(=O)(=O)c2ccccc2)CC1 | 33* | -15 | 1 | -11 | -12 | -22
CCCCN(C(C)=O)c1ccc2c(c1)C1CC2CCN1C(=O)OCc1ccccc1 (configuration not stated) | 34* | 12 | 2 | -6 | -7 | -14
COc1ccc(CC2(CO)CCN(CC3=Cc4cc(Cl)ccc4OC3)CC2)cc1 | 27* | 22 | 8 | 7 | -10 | -33
CS(=O)(=O)Nc1ccc(C2=NN(C(=O)c3ccco3)C(c3cccc(F)c3)C2)cc1 (configuration not stated) | -1 | 6 | 16* | 23 | -2 | 12
CC(=O)Nc1ccc(Nc2ncnc3c2cnn3-c2cccc(C)c2)cc1 | 5 | -8 | 0 | 7 | -3 | 0
CC(=O)c1cccc(NC(=O)c2ccc(S(=O)(=O)N3CCCC3)cc2)c1 | 25* | -6 | 2 | -16 | -11 | -15
O=C(Nc1ccccc1)Nc1nc(-c2ccc(F)c(F)c2)cs1 | 18 | 20 | 16* | -5 | 5 | -6
CCCCCCCCCCCCCCCC[n+]1cccc2ccccc21 | 47* | 12 | -1 | -1 | -13 | -25
CC1CCN(CC(=O)N2CCN(c3ccccc3)CC2)CC1 | -1 | -5 | 0 | 11 | -8 | -7
CSC1=NSC2=NC(=O)/C(=C/c3coc4ccc(O)cc4c3=O)C(=N)N12 | 34* | 35* | 27* | -4 | 42* | -26
CCOC(=O)c1c(C)[nH]c(N=Nc2ccc(OC)cc2)c1C | -17 | -20 | 1 | 0 | -4 | 2
NC(=Nc1nc(-c2ccccn2)cc2ccccc12)c1ccccn1 | 33* | 1 | 0 | -17 | -1 | -14
O=C(CN1C(=O)CSc2ncccc21)Nc1ccccc1F | -11 | -3 | 2 | -2 | -1 | 9
COc1ccc(-c2n[nH]c(=S)n2-c2ccc3c(c2)OCCO3)cc1 | -5 | -5 | 0 | 15 | -5 | 5
Cc1cccc(OCC(=O)N(Cc2ccccc2)c2c(N)n(Cc3ccccc3)c(=O)[nH]c2=O)c1 | -16 | -16 | 0 | 4 | 8 | 23*
COc1ccc(C(=O)/C=C\c2ccc(NC(=O)c3cccs3)cc2)cc1 | 6 | 27* | 0 | -8 | -5 | 0
SMILES | CHRM1 antagonist | CHO-K1 Ca antag | CHO-K1 Ca ag | CHO-K1 Ca PAM | M1 ag | M1 PAM
CCn1c(N2CCN(C(=S)NCC(C)C)CC2)nc2ccccc21 | 39* | -12 | 7 | 10 | -7 | -24
CCOC(=O)CSc1nnc2cc(C)c3ccccc3n12 | -13 | -3 | 0 | 8 | -4 | 19*
c1cc(-c2ccc(N3CCOCC3)cc2)n2cnnc2c1 | -2 | 1 | 2 | 9 | -4 | 2
COCCN(CCOC)Cc1cc(=O)oc2cc(C)c(C)cc12 | -30 | -19 | 1 | 15 | -4 | 3
NC(=O)C(CCc1nc2ccccc2[nH]1)NS(=O)(=O)c1ccccc1 (configuration not stated) | -26 | -8 | 0 | 28 | 0 | 16
CC(=O)Nc1cccc(NC(=O)CSc2nnc3ccc(-c4cccnc4)nn23)c1 | -6 | 2 | 0 | -9 | 2 | 0
Cc1nc2nc(SCC(=O)NCCCN3CCCCCC3)nn2c(C)c1Cc1ccccc1 | 77* | -13 | 0 | 13 | -12 | -38
CC(C)(C)SCCNC(=O)CN(c1ccccc1)S(=O)(=O)c1ccc(F)cc1 | -10 | -16 | 0 | 23 | -7 | 11
O=C(Nc1nc(-c2ccccc2)cs1)c1ccc(N2CCOCC2)c([N+](=O)[O-])c1 | 37 | 25* | 12 | -2 | 0 | -18
Cc1csc(NC(=O)[C@@H]2CCCN2C(=O)c2cccs2)n1 | -17 | -9 | 0 | 5 | -2 | 13
COc1ccc(CN2CCNC(=O)C2CC(=O)NCCN2CCCCC2=O)c(F)c1 (configuration not stated) | -14 | -7 | 1 | -8 | 0 | 24
COCCN1C(=O)/C(=C/c2ccc(N3CCCC3)cc2C)SC1=S | 31* | 21 | 11 | 11 | 7 | -9
Cc1cccc2c(=O)c(C(=O)NCCc3ccccc3)c[nH]c12 | 30* | 23 | 2 | -9 | -2 | -13
CN1CCCC(OC(=O)c2ccccc2F)C1 (configuration not stated) | 27 | -5 | 1 | 0 | -10 | -14
Fc1ccc(-c2cc(C(F)(F)C(F)F)[nH]n2)cc1 | 14 | -1 | 26* | 6 | 29* | -7
CCC1CCCCN1CCCNC(=O)CSc1nc2nc(C)c(Cc3ccccc3Cl)c(C)n2n1 (configuration not stated) | 51* | -8 | 1 | 17 | -5 | -23
CNc1nc(SCC(=O)Nc2ccccc2)nc(N2CCOCC2)n1 | 3 | -8 | 1 | -7 | -2 | 1
COc1ccc(C(CNC(=O)Cc2ccc(-c3ccccc3)cc2)N(C)C)cc1 (configuration not stated) | 42* | -7 | 3 | 3 | -11 | -29
CN1CCN(c2nc(-c3ccco3)cc(C(F)(F)F)n2)CC1 | 60* | -6 | 0 | 9 | -8 | -21
CCOC(=O)c1ccc(N2CCN(c3ccccc3F)CC2)c(NC(=O)Nc2cccc(OC)c2)c1 | 32* | 41* | 6 | -5 | 1 | -12
COc1ccc(C(=O)OCC(=O)Nc2ccc(OC(F)F)cc2)c(OC)c1 | -2 | 25* | 0 | -6 | -5 | 3

Assay outcomes (PubChem BioAssay)
